PNC assembly inh: High Content Assay for Compounds that inhibit the Assembly of the Perinucleolar Compartment; PC3M PTB-GFP, PNC prevalence imaging, 16 h; active compounds read low; activity change (PNC), negative = inhibition, % at 10 µM; actives 3.1% (n = 140,000); AID 2417, 2010;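 active = readout at or below -70, meaning at least 70% loss of cells showing the perinucleolar compartment, a nuclear body marking cancer cells; inconclusive = readout between -30 and a set limit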
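PC3M cells stably expressing PTB-GFP, 750–1000 cells/well, treated 16 h at 37 °C with compound (23 nl of library stock), in duplicate. After paraformaldehyde fixation and Hoechst stain, imaged at 20x; PNC prevalence scored by image analysis.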
KDM4E inh: qHTS Assay for Inhibitors of Human Jumonji Domain Containing 2E (JMJD2E) | JMJD2E catalytic domain, FDH-coupled NADH fluorescence (FDH is formaldehyde dehydrogenase) | Potency, µM (doses to about 57.1 µM), actives largely listed as inhibitors | actives 1.6% (n = 230,000) | AID 2147, 2009; note: nearly all actives have a fitted effect of over 50% in size
Target sequence (B2RXH2 1-337 limits assumed): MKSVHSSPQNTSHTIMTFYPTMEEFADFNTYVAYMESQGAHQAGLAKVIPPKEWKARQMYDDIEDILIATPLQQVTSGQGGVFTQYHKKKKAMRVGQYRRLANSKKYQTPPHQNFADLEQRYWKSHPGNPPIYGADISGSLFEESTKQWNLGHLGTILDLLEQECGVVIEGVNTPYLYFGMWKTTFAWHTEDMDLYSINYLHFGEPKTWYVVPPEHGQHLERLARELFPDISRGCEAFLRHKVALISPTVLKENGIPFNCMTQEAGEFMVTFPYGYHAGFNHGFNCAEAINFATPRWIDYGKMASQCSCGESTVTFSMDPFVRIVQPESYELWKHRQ
HPGD block: qHTS Assay for Inhibitors of HPGD (15-Hydroxyprostaglandin Dehydrogenase) | 15-hydroxyprostaglandin dehydrogenase [NAD(+)] (Homo sapiens), P15428 | actives 4.3% (n = 150,000) | purified HPGD, NADH fluorescence kinetic, PGE2 substrate | Potency, µM, usual class: inhibitors
Target sequence (P15428 whole entry, looked up): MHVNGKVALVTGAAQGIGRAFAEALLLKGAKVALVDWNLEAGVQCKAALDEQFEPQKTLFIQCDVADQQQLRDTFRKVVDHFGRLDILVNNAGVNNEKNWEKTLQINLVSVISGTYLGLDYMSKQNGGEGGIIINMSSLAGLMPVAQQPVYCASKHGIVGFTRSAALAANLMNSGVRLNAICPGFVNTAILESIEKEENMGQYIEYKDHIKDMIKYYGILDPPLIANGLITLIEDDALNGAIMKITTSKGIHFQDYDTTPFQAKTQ
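NADH formation kinetics: reaction with 30 uM PGE2 and 1 mM NAD+ (final), 20 nM enzyme, Tris-HCl pH 8 with Tween 20, after 15 min compound preincubation at room temperature. Fluorescence change, last versus first of five reads.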
ALDH1A1 inh: qHTS Assay for Inhibitors of Aldehyde Dehydrogenase 1 (ALDH1A1); actives 7.3% (n = 220,000); Potency, µM (highest dose often 75.3 µM), actives largely listed as inhibitors; Purified ALDH1A1, NADH fluorescence, propionaldehyde substrate
Of the large screens only hits and unclear results are named; the others gave an inactive call. Only some compounds are listed: those with a hit (about 11% of all), similar ones and a draw of the others. Unless noted, calls come from the whole dose curve; as a rule, active = well fitted inhibition curve with a large enough effect (not every such curve was filed as active); inconclusive = small, poorly fitted or top-dose-only effect, or another doubt; inactive = no such curve, though single readings can be large or run the other way.

COc1cc(C(=O)N2CCN(C(=O)C3CC3)CC2)cc(OC)c1OC	none
O=C(c1cc2ccccc2oc1=O)N(Cc1cccs1)Cc1cccs1	ALDH1A1 inh 11µM
COc1ccc(C(=O)N2CCN(C(=O)c3cc(OC)c(OC)c(OC)c3)CC2)cc1	ALDH1A1 inh 14µM
COCCN=c1scc(-c2ccccc2)n1/N=C/c1c[nH]c2ccccc12	ALDH1A1 inh inconclusive
CCc1cccc(CC)c1N1C(=O)c2cc(N3CCOCC3)c([N+](=O)[O-])cc2C1=O	none
Cc1cccc(C)c1N1CCN(C(=O)N2CCCCC2)CC1	ALDH1A1 inh inconclusive (no result: PNC assembly inh, HPGD block)
O=C(CCNS(=O)(=O)c1cccc2nonc12)NC1CCCCCC1	ALDH1A1 inh 25µM (no result: PNC assembly inh, HPGD block)
COc1ccc(OCC(=O)NC(=S)Nc2ccc3c4c(cccc24)CC3)cc1	HPGD block inconclusive, ALDH1A1 inh 16µM
CC(C)(Oc1ccc(Cl)cc1)C(=O)N/N=C/c1cn[nH]c1-c1ccccc1	ALDH1A1 inh 8.91µM
CC(C)N1C(=O)CSC1c1ccc(Br)cc1 (centres undefined)	none (no result: PNC assembly inh, HPGD block)
Cc1ccc(S(=O)(=O)N2CCN(C(=O)CSc3nc(N)cc(=O)[nH]3)CC2)c(C)c1	none (no result: PNC assembly inh, HPGD block)
Cc1cc([N+](=O)[O-])nn1CC(=O)N/N=C/c1ccccc1F	none (no result: PNC assembly inh, HPGD block, ALDH1A1 inh)
Cn1c(CSCc2ccc(F)cc2)nnc1SCC(=O)Nc1cccc(C(=O)O)c1	none (no result: PNC assembly inh, HPGD block, ALDH1A1 inh)
Cc1cc(S(=O)(=O)N2CCC(N3CCCCC3)CC2)ccc1-n1cnnn1	ALDH1A1 inh 0.0282µM
CCOc1ccc(NC(=O)CSc2nnc(-c3ccccc3Cl)n2Cc2ccco2)cc1	ALDH1A1 inh 14µM (no result: HPGD block)
CN=c1scc(-c2ccc(F)cc2)n1/N=C/c1ccc(O)c(O)c1	KDM4E inh 28.2µM, ALDH1A1 inh inconclusive (no result: PNC assembly inh, HPGD block)
CCOC(=O)Cn1nc(C(F)F)c(Br)c1C	none (no result: PNC assembly inh, HPGD block)
O=c1cc(CSc2nnnn2-c2ccccc2)nc2sccn12	ALDH1A1 inh 13µM (no result: PNC assembly inh, HPGD block)
CCN1CCN(C(=O)NC(C(=O)NC2C(=O)N3C2SC(C)(C)C3C(=O)O)c2ccccc2)C(=O)C1=O (centres undefined)	none (no result: PNC assembly inh)
CCCCN1C(=O)C(O)(CC(=O)c2ccccc2OC)c2ccccc21 (centres undefined)	ALDH1A1 inh 8.91µM
COCCn1c(NC(=S)NC(=O)C2CC2)cc(=O)[nH]c1=O	ALDH1A1 inh 0.63µM (no result: PNC assembly inh, HPGD block)
CCN(CC)S(=O)(=O)c1ccc(NS(=O)(=O)c2ccc(OC)c([N+](=O)[O-])c2)cc1	ALDH1A1 inh inconclusive
CCOC(=O)C1=C(C)N2C(=C(C#N)[C@@H]1c1ccc(C(=O)OC)cc1)SC[C@@]2(O)C(C)(C)C	KDM4E inh 20µM, ALDH1A1 inh inconclusive
N#CC1=C2SCN(Cc3ccccc3)CN2C(=O)CC1c1cccs1 (centres undefined)	KDM4E inh inconclusive, HPGD block 20µM, ALDH1A1 inh 11.2µM
O=C(OCC(=O)N1CCCCC1)c1cc(NS(=O)(=O)c2ccc(Cl)c([N+](=O)[O-])c2)ccc1O	HPGD block 8.9µM
COc1cc2c(cc1OC)C1=C(C#N)CCC(=NC(=O)c3ccc(Cl)cc3)N1CC2	HPGD block 14µM
COc1cc(N=C2C(=O)N3c4c(cccc42)C(C)=CC3(C)C)cc(OC)c1	ALDH1A1 inh 0.79µM
CN(C)c1ccc(NC(=O)CSc2nnc(-c3cccs3)n2Cc2ccco2)cc1	ALDH1A1 inh 18µM
O=c1[nH][nH]c(=S)n1C1CCCCC1	KDM4E inh 2.8µM, ALDH1A1 inh 1.3µM (no result: PNC assembly inh, HPGD block)
O=C(NCc1ccccn1)C(=O)C1C(=O)Nc2ccccc21 (centres undefined)	ALDH1A1 inh inconclusive (no result: PNC assembly inh, HPGD block)
CC(NC(=O)c1ccc2c(c1)OCO2)C(c1cccs1)N1CCN(c2ccccc2)CC1 (centres undefined)	none (no result: PNC assembly inh, HPGD block, ALDH1A1 inh)
CC[C@H]1C2=C3C(CC[C@H]4C(OCc5ccc(F)cc5C(F)(F)F)OC[C@](C)([C@@H]34)N(C(=O)OC(C)(C)C)C2)C(COC(C)=O)C1COC(C)=O (some centres undefined)	KDM4E inh inconclusive (no result: PNC assembly inh)
CCOC(=O)c1[nH]c2ccc(OC)cc2c1NC(=S)N1CCN(c2ccccc2OC)CC1	PNC assembly inh inconclusive, ALDH1A1 inh inconclusive
COc1cccc(NC=C2C(=O)OC(C)(C)OC2=O)c1	ALDH1A1 inh 10µM
Cc1cccc(N2CCN(C(=O)Cc3c(C(=O)O)[nH]c4ccc(Cl)cc34)CC2)c1C	PNC assembly inh inconclusive
CCN(CC)c1ccc2c(c1)OC(N)=C(C#N)C2c1cccnc1 (centres undefined)	PNC assembly inh -99
C/C(=N\NC(=O)CNc1cccc(C(F)(F)F)c1)c1ccc(Br)cc1	ALDH1A1 inh inconclusive
CC1COC(=O)C(NNc2ccc(Cl)c(Cl)c2)=N1 (centres undefined)	none (no result: PNC assembly inh, HPGD block)
CC(C(=O)NCCN1C(=O)S/C(=C\c2cccnc2)C1=O)N1C(=O)c2ccccc2C1=O (centres undefined)	PNC assembly inh -105
Cn1c(=O)c(-c2ccc(Cl)cc2)nc2cnc(Nc3ccccc3)nc21	none (no result: PNC assembly inh, KDM4E inh, HPGD block)
Cc1nn(Cc2ccccc2)c2c1C(c1ccncc1)C(C#N)=C(N)O2 (centres undefined)	PNC assembly inh inconclusive, ALDH1A1 inh inconclusive
COc1cccc(-c2cc(NCc3cccs3)ncn2)c1	HPGD block inconclusive, ALDH1A1 inh inconclusive (no result: PNC assembly inh)
COc1ccc(S(=O)(=O)NC2CC(C)(C)NC(C)(C)C2)cc1C(C)C	none (no result: PNC assembly inh, HPGD block, ALDH1A1 inh)
CN(C)Cc1ccccc1-c1cc(N(C)C)ncn1	none (no result: PNC assembly inh)
Cc1cc(C)n(C(=O)c2cc3c(s2)CCCC3)n1	ALDH1A1 inh 20µM
S=C(NCc1ccco1)Nc1ccc(Oc2ccc(Cl)cc2)cc1	ALDH1A1 inh inconclusive (no result: PNC assembly inh, HPGD block)
CCc1nc2ccc(C(=O)Nc3ccc(NC(C)=O)cc3)cc2nc1CC	none
CC1=NOC(=O)/C1=C\c1ccc(-c2cccc(Cl)c2)o1	HPGD block 3.2µM, ALDH1A1 inh inconclusive
CSc1ccccc1C(=O)N1CCN(c2ccc(F)cc2)CC1	none
CCOc1ccc(-c2cc(C(=O)NN)[nH]n2)cc1	PNC assembly inh inconclusive, ALDH1A1 inh inconclusive
Cc1n[nH]c(C)c1C(=O)CC1(O)C(=O)N(Cc2ccccc2)c2ccc(Br)cc21 (centres undefined)	PNC assembly inh inconclusive, ALDH1A1 inh 10µM
Cn1c(=O)c2[nH]c(SCCN3CCOCC3)nc2n(C)c1=S	HPGD block 5.6µM (no result: PNC assembly inh, KDM4E inh)
Fc1ccc(-c2nc3n(c2-c2ccncc2)CCS3)cc1	KDM4E inh inconclusive, HPGD block inconclusive (no result: PNC assembly inh)
O=S1(=O)CCC(NC(=S)N2CCOCC2)C1 (centres undefined)	PNC assembly inh -102
Cc1cc(C=O)c(C)n1-c1ccc(N2CCOCC2)c([N+](=O)[O-])c1	ALDH1A1 inh 2.51µM (no result: PNC assembly inh, HPGD block)
O=[N+]([O-])c1cccc(C(=S)N2CCCC2)c1	none (no result: PNC assembly inh, HPGD block)
CCCCOC(=O)c1ccc(NC(=O)COC(=O)CSc2nc(C)cc(C)n2)cc1	ALDH1A1 inh inconclusive
Cc1sc(NC(=O)c2ccco2)c(C(c2cccnc2)N2CCCC2)c1C (centres undefined)	none
Cc1ccc(C)c(C(C)NC(=O)c2ccc(Br)o2)c1 (centres undefined)	ALDH1A1 inh 3.98µM (no result: PNC assembly inh, HPGD block)
COCCn1nnnc1C(c1cc2cccc(C)c2[nH]c1=O)N1CCN(c2ccccc2F)CC1 (centres undefined)	KDM4E inh inconclusive, ALDH1A1 inh 16µM
COC(=O)[C@@H]1C[C@@H]2CC[C@@H](O)C[C@@H]2N1Cc1ccc(-c2ccccc2)cc1	none (no result: PNC assembly inh)
CO[C@H]1C=CO[C@@]2(C)Oc3c(C)c(O)c4c(O)c(c(C=NN5CCN(C)CC5)c(O)c4c3C2=O)NC(=O)C(C)=CC=C[C@H](C)[C@H](O)[C@@H](C)[C@@H](O)[C@@H](C)[C@H](OC(C)=O)[C@@H]1C	PNC assembly inh -115, KDM4E inh inconclusive, HPGD block 25µM, ALDH1A1 inh inconclusive
CCOC(=O)N1CCN(Cc2ccccn2)CC1	KDM4E inh inconclusive, ALDH1A1 inh inconclusive
CCCc1nc2c(sc3nc4c(cc32)COC(C)(C)C4)c(=O)n1CCN(CC)CC	ALDH1A1 inh 17.8µM (no result: PNC assembly inh, HPGD block)

Compound activity from PubChem.
